Sampled rows, rich in hits. Any-hit rate of the full collection: about 7.8%.
PostGolgi yeast: growth inhibition of a yeast mutant, post-Golgi transport screen | actives 0.9% (n = 98,000) | post-Golgi transport phenotypic cell assay | inhibition, % at 10 µM;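 note: yeast cells grown in 1536-well plates; yeast grown about 18 h at 30C before absorbance read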
Cav3 T inh: human Cav3.2 channel inhibition, primary screen. O95180. Cav3.2-expressing cells, Fluo-4 calcium fluorescence FDSS; stronger effect = lower value. B-score at 10 µM. actives 4% (n = 100,000);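 active = single-dose well whose peak fluorescence ratio is a statistical outlier from its plate by either plate-standardised score or position-corrected B-score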
sEH act: activators of human soluble epoxide hydrolase; P34913; purified human sEH enzymatic activity, activator screen; activation, % at 2 µM; actives 0.04% (n = 91,000); in the data active = activation above about 37%
Target sequence (P34913 whole entry, looked up): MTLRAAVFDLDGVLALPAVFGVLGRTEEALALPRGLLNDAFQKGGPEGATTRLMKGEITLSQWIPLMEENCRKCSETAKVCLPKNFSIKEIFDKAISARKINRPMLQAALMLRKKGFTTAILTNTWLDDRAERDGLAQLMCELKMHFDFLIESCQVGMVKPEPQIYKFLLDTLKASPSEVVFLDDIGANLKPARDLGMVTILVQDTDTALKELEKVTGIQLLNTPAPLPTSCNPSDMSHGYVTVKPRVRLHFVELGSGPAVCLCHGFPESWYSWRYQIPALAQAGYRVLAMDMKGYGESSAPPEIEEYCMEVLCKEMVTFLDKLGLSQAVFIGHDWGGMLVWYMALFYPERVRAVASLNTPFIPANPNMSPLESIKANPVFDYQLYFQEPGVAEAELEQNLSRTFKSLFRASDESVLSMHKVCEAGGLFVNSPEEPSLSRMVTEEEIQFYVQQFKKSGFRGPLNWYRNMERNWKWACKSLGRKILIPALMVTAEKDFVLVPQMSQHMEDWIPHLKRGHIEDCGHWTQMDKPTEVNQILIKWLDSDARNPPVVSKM
PostGolgi ctrl: inhibits growth of the yeast control strain; efflux-deficient yeast background strain, growth absorbance A615, 16 h; inhibition, % at 10 µM; actives 5% (n = 98,000)
sEH inhibitor: blocks human soluble epoxide hydrolase activity; inhibition, % at 2 µM; actives 0.34% (n = 91,000); AID 707; P34913; recombinant human sEH enzymatic activity assay; in the data active = inhibition above about 80%
* marks the source's active call; other numbers are inactive results; . = no result shown. Cut-off read from the data, not from the text of the source, unless noted: active = inhibition above about 30%; inactive = the rest.

SMILES	PostGolgi yeast	Cav3 T inh	sEH act	PostGolgi ctrl	sEH inhibitor
O=C(C(NS(=O)(=O)c1cccs1)c1ccccc1)N1CCN(c2ccccc2F)CC1 (stereo not given)	-3.3	0.0257	-43.1	17.7	44.2
N#C/C(=N\Nc1c(Cl)cccc1Cl)C(=O)NN	2.2	0.241	-3.1	9.3	5.7
COc1ccc(C2Nc3ccccc3C(=O)N2Cc2ccco2)cc1CN1C(=O)c2ccccc2C1=O (stereo not given)	-14.6	-0.0376	.	8.2	.
O=C1c2ccsc2SCCN1Cc1c(Cl)cccc1Cl	-5.3	-5.63*	10.6	19.1	-12.9
COc1ccccc1N(CC(=O)Nc1cc(C)on1)S(=O)(=O)c1ccc(Cl)cc1	-2.6	-2.39*	-6.8	21.6	6.0
Cn1c(=O)[nH]c(=O)c2c1nc(N1CCCCCC1)n2Cc1cccc2ccccc12	-1.9	0.424	-0.5	-3.0	0.1
Cn1c2ccccc2c2c(C(=O)N3CCN(c4ccccc4)CC3)cn(C3CCCC3)c(=O)c21	4.6	-3.42	0.5	22.0	-0.2
COc1cccc(CNCCSc2nnnn2C)c1OC	2.9	0.716	10.7	16.2	-13.9
CC(C)N1CC2(c3ccccc3)CN(C(C)C)CC(c3ccccc3)(C1)C2=O	-1.1	-3.4*	12.7	12.8	-10.9
CCC(c1nnnn1Cc1ccco1)N1CCN(c2cc(Cl)ccc2C)CC1 (stereo not given)	4.3	-5.76*	1.8	56.5*	0.3
COc1ccc2nc(Nc3nc(CSc4nnnn4-c4ccccc4)cc(=O)[nH]3)nc(C)c2c1	12.4	-0.507	14.2	23.0	-11.7
COC(=O)C(N)CCCCN (stereo not given)	.	0.27	.	.	.
COc1cccc(Cn2cnc3c(NS(=O)(=O)c4cc(Cl)ccc4Cl)c(C)c(C)cc32)c1	8.2	-5.44*	-6.8	21.9	9.0
COc1cc(OC)nc(Oc2ccccc2C(=O)Oc2ccc(F)cc2Cl)n1	-1.4	-1.49	-9.7	29.2	14.8
Cc1nc2sc(C(c3ccco3)N3CCN(C(c4ccccc4)c4ccccc4)CC3)c(O)n2n1 (stereo not given)	.	-5.39*	.	.	.
O=C(NCc1cc(C(F)(F)F)cc(C(F)(F)F)c1)C12CN(Cc3ccccc3)CC1C(c1cccc([N+](=O)[O-])c1)=NO2 (stereo not given)	-7.7	-2.11	-5.5	0.1	3.6
Cc1ccc(C(C)C)c(OCC(=O)c2c(O)c3ccccc3oc2=O)c1	.	-7.6*	8.6	.	-5.7
O=C(Nc1cc(S(=O)(=O)N2CCOCC2)ccc1Cl)C(=O)c1c(-c2ccccc2)cc2ccccn12	92.8*	-1.23	12.2	100.3*	-9.2
COC(=O)C[C@H]1c2cc(C(F)(F)F)ccc2S(=O)(=O)N1Cc1ccccc1OC	.	-0.972	.	.	.
Cc1ccc(C(=O)CCNc2ccc(F)c(Cl)c2)o1	-2.0	-1.13	.	-3.9	.
O=C(NN=C1c2ccccc2-c2ccccc21)c1ccccc1Br	0.5	-4.01*	18.0	2.7	-14.7
CCS(=O)(=O)N1CCN(c2ccc([N+](=O)[O-])c(NC(C)c3ccccc3)c2)CC1 (stereo not given)	10.2	.	2.0	43.9*	2.1
O=C(COc1ccc(Br)cc1)Nc1ccc([N+](=O)[O-])cn1	20.7	0.211	13.0	0.5	-9.8
Cc1csc(NC(=O)c2cccn2C)n1	-4.4	0.206	8.8	30.6*	-9.5
O=C(NC1CCCC1)C(c1ccsc1)N(Cc1ccccc1)C(=O)Cc1cccs1 (stereo not given)	-4.2	.	-0.7	11.1	2.6
SMILES	PostGolgi yeast	Cav3 T inh	sEH act	PostGolgi ctrl	sEH inhibitor
CCOc1cccc(NC(=O)C2CC(=O)N(C)C(=Nc3cccc(F)c3)S2)c1 (stereo not given)	-1.8	-4.74*	-10.0	16.3	8.0
CCOC(=O)C1CCN(c2cc(=O)n(Cc3ccc(F)cc3)c(=O)[nH]2)CC1	-8.9	-1.86	.	7.4	.
CCN(CCCNC(=O)c1[nH]c(C)c(C(C)=O)c1C)c1ccccc1	-2.0	0.355	.	9.8	.
COc1ccc(NC(=O)C2CCCN2c2ccc(OC)c(OC)c2)cc1OC (stereo not given)	-3.8	0.384	.	-8.3	.
Cn1c(N2CCN(C(=O)NC34CC5CC(CC(C5)C3)C4)CC2)nc2ccccc21	.	0.273	-79.3	.	79.2
CCCCOC(=O)Nc1cc(C)c(Cl)cc1OC	2.9	1.23	-7.1	9.3	7.4
CC(C)(C)Cc1nc2ccccc2n1CCc1ccccc1	-0.3	-4.28*	-1.1	24.9	1.2
CCc1c(C)nc2ncnn2c1N1CCC(C(=O)Nc2ccc(C)cc2)CC1	25.3	1.36	-83.4	0.9	83.3*
O=C(NCCc1ccccc1)NC1CCCCC1	-2.8	-0.218	-82.1	10.6	82.5*
NNC(=O)c1cnn(Cc2ccccc2)c1N	.	-0.148	-86.3	.	87.0*
Cc1cc(C)nc(SCc2nnc(SCC(=O)Nc3ccccc3C)n2Cc2ccco2)n1	-20.0	1.29	.	1.0	.
CCOC(=O)c1nn(-c2ccc(Br)cc2)cc1C(=O)c1cccc2ccccc12	2.4	-1.37	4.3	31.1*	-3.1
COc1ccc(-c2nn(-c3ccccc3)cc2/C=N/N2C(=O)CSC2=S)cc1	86.4*	-2.3	0.3	85.3*	-1.0
CCc1nnc(NC(=O)CC(CN(C)S(=O)(=O)c2ccccc2)c2ccccc2)s1 (stereo not given)	1.5	-6.88*	0.0	1.4	1.6
Cc1ccc2c(n1)CC(C)(C)C/C2=N\O	.	1.24	-7.5	.	7.3
COC(=O)c1ccc(NC(=O)c2cccc(Cl)c2)o1	16.2	-0.0286	-1.9	7.8	3.8
CCOC(=O)N1CCC(NC(=O)c2cccc3c2C(=O)N(c2ccc(OC)cc2)C3)CC1	-1.5	1.39	9.2	37.5*	-10.9
CC(C)c1ccccc1-n1c(SCC(=O)N2CCN(c3ccccc3)CC2)nnc1-c1cccnc1	14.9	-4.41*	7.9	23.8	-4.9
CCCOc1ccc(N2C(=O)CC(N(CCC)C(=O)CCC(=O)O)C2=O)cc1 (stereo not given)	-1.0	-0.179	.	11.4	.
COc1ccc(-c2nc(C#N)c(N3CCCCCC3)o2)cc1	23.0	-1.37	5.2	20.1	-6.8
COc1ccc(C2C(C(C)=O)=C(O)C(=O)N2c2ccc(Br)cn2)cc1 (stereo not given)	-8.4	-0.567	0.5	6.3	2.2
Nc1nonc1-c1nc2ccccc2n1Cc1ccc(F)cc1Cl	4.1	.	.	10.6	.
CC(C)C(c1nnnn1C1CCCC1)N1CCCc2ccccc21 (stereo not given)	-3.1	-3.93*	12.6	1.9	-14.9
CCN(CC)S(=O)(=O)c1ccc(NC(=O)CN(c2ccc(OC)cc2OC)S(C)(=O)=O)cc1	-1.8	-6.62*	8.1	24.4	-4.3

Compound activity (PubChem BioAssay)
